Source: the supplement of paper PMC6555819

Legend:
Assay in all cases: PBM binding z-score (relative to random genomic background probes); higher = stronger binding; sequences stand for … in GC…GCGATTGACAGCGTAGAATGAAGG
[1] = tested on: PPARg:RXRa DBDmut IVT, anti-RXR (DBD mutation: RXRa K156A/R161A, NR concentration 270 nM, RXRa partner concentration 90 nM)
Procedure, shortened: (§1)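 Binding z-scores take random background probes as their reference. They come from custom Agilent 4×180K protein-binding microarrays incubated 1 h with ligand-free nuclear receptor dimers, with antibodies against each partner (one per run) detecting binding. Scanned fluorescence was regression-normalized.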

[2] = tested on: PPARg:RXRa IVT, anti-PPARg (NR concentration 270 nM, RXRa partner concentration 90 nM)
Procedure, shortened: as §1

[3] = tested on: PPARg DBDmut:RXRa IVT, anti-PPARg (DBD mutation: PPARg1 K132A/R137A, NR concentration 270 nM, RXRa partner concentration 90 nM)
Procedure, shortened: as §1

[4] = tested on: PPARg DBDmut IVT, anti-PPARg (DBD mutation: PPARg1 K132A/R137A, NR concentration 270 nM)
Procedure, shortened: as §1

[5] = tested on: PPARg homodimer (NR concentration 180 nM)
Procedure, shortened: as §1

[6] = tested on: PXR:RXRa (NR concentration 270 nM, RXRa partner concentration 90 nM)
Procedure, shortened: as §1

[7] = tested on: PXR homodimer (NR concentration 270 nM)
Procedure, shortened: as §1

[8] = tested on: RARa:RXR (NR concentration 270 nM, RXRa partner concentration 90 nM)
Procedure, shortened: as §1

[9] = tested on: RARa homodimer (NR concentration 270 nM)
Procedure, shortened: as §1

[10] = tested on: RARb:RXRa (NR concentration 270 nM, RXRa partner concentration 90 nM)
Procedure, shortened: as §1

[11] = tested on: RARb homodimer (NR concentration 270 nM)
Procedure, shortened: as §1

[12] = tested on: RARg:RXRa (NR concentration 270 nM, RXRa partner concentration 90 nM)
Procedure, shortened: as §1

[13] = tested on: RARg homodimer (NR concentration 270 nM)
Procedure, shortened: as §1

[14] = tested on: RXRa DBDmut IVT, anti-RXR (DBD mutation: RXRa K156A/R161A, NR concentration 90 nM)
Procedure, shortened: as §1

[15] = tested on: RXRa homodimer (NR concentration 180 nM)
Procedure, shortened: as §1

[16] = tested on: THRa:RXRa (NR concentration 90 nM, RXRa partner concentration 90 nM)
Procedure, shortened: as §1

[17] = tested on: THRa homodimer (NR concentration 90 nM)
Procedure, shortened: as §1

[18] = tested on: VDR homodimer (NR concentration 270 nM)
Procedure, shortened: as §1

Row | Sequence | PBM binding z-score [1] | PBM binding z-score [2] | PBM binding z-score [3] | PBM binding z-score [4] | PBM binding z-score [5] | PBM binding z-score [6] | PBM binding z-score [7] | PBM binding z-score [8] | PBM binding z-score [9] | PBM binding z-score [10] | PBM binding z-score [11] | PBM binding z-score [12] | PBM binding z-score [13] | PBM binding z-score [14] | PBM binding z-score [15] | PBM binding z-score [16] | PBM binding z-score [17] | PBM binding z-score [18]
1 | CGTCCAAGGTCAATGCTAGGTCGGTGAAAGCATT | 3.27 | 3.65 | -0.723 | -0.78 | 1.98 | 3.86 | 0.759 | 4.18 | 0.419 | 4.95 | 4.24 | 6.11 | 6.15 | 3.31 | 4.83 | 3.79 | 1.98 | 2.04
2 | GATACAAGGTCAAGGCCAGAGTACGCGTATTGAT | 3.92 | 4.69 | 1.01 | 0.226 | 2.18 | 3.85 | 0.847 | 4.27 | 0.975 | 5.35 | 4.63 | 5.82 | 6.11 | 2.63 | 5.5 | 3.88 | 2.35 | 2.41
3 | TCTTGTAGATCTACAGGAGGTTAAGAAAGATCGA | 0.98 | 0.28 | 0.42 | 1.12 | -0.349 | 0.739 | -0.569 | 0.866 | -0.41 | 0.172 | -0.0502 | 0.199 | 0.133 | 0.107 | 0.709 | 0.534 | -0.449 | -0.594
4 | GCTGCTAGGCCAACTGATGGTCAGCTAAAGCTCG | 1.28 | -0.0931 | -1.27 | -1.3 | -0.811 | -0.987 | -0.793 | -0.653 | -1.39 | 0.829 | 0.279 | 0.0424 | 0.383 | -0.307 | -0.651 | -0.291 | -1.08 | -1.03
5 | TCATATAGGTAAATGCTAGGTGAAAGTGCGATCT | 4.06 | 3.13 | 0.822 | 0.878 | 1.41 | 0.653 | 0.401 | 1.12 | 1.15 | 0.649 | 0.752 | 0.609 | 0.488 | 1.55 | 1 | 1.64 | 0.475 | 0.485
6 | CCTGCTAGGTCACGGTCAGCTAATCTACAGTATG | 5.34 | 5.12 | 1.07 | 0.203 | 2.79 | 2.08 | -0.469 | 3.24 | 1.67 | 4.46 | 3.98 | 5.01 | 6.09 | 2.08 | 4.15 | 3.35 | 2.35 | 0.444
7 | GCTAGTTGGTCAGTAAAAGGTCACACCCCGGTCG | 0.618 | 2.91 | -0.641 | -0.291 | 3.31 | 4.6 | 0.747 | 5.06 | 0.952 | 4.21 | 5.28 | 5.17 | 4.3 | 0.0893 | 4.86 | 3.57 | 2.15 | 1.43
8 | AGTCGAAGTTCAGGACGAGGTAACGTAAAGCACG | -0.408 | 0.263 | -0.282 | -0.353 | 0.469 | 1.19 | 0.0866 | 1.42 | 0.0687 | 2.41 | 1.36 | 2.55 | 1.89 | 1.42 | 1.28 | 3.25 | 1.62 | 0.996
9 | GCTAGTTGGTGAGTAAAAGGTCACACACCGGTCG | 0.239 | 2.74 | 0.00849 | 0.663 | 3.73 | 4.81 | 0.986 | 5.64 | 0.736 | 4.05 | 4.97 | 4.87 | 4.37 | 0.235 | 5.35 | 3.48 | 1.6 | 1.57
10 | ATCTCTAGGTAACAAGTTCAGTGAGAGAGAGGAC | 3.21 | 3.22 | 1.3 | 1.5 | 1.39 | 1.73 | 1.77 | 0.827 | 1.3 | 1.75 | 1.86 | 1.4 | 1.54 | 0.761 | 0.903 | 1.49 | 0.878 | 2.81
11 | ATCTCTAGGTAAAAATTCAGTGAATCCCGAGGAT | 1.24 | 1.17 | 1.27 | 1.13 | 0.243 | -0.0506 | -0.317 | -0.0791 | 0.766 | 0.165 | -0.367 | 0.604 | 0.58 | -0.329 | 0.184 | 0.19 | -0.0698 | -0.0746
12 | CATACTGGGCCAAAAAGGTCATTGATGCCGATAA | 3.46 | 3.71 | 0.731 | 0.232 | 2.9 | 4.68 | 3.77 | 5.06 | 2.12 | 3.82 | 4.48 | 4.89 | 4.82 | 1.25 | 5.11 | 3.14 | 0.641 | 3.14
13 | ATCTCTAGGTAAAGATAGTTCAGTGAGTGCAAAT | 2.29 | 1.9 | 0.931 | 0.67 | 0.928 | 3.93 | 11.4 | 0.596 | 0.987 | 0.924 | 1.5 | 0.634 | 0.838 | 0.341 | 0.157 | 1.1 | 0.522 | 4.13
14 | AATACAGGGTCATCGTCGGCCAGAGTACGCACAG | 2.45 | 4.09 | 1.99 | 1.48 | 3 | 4.39 | 0.762 | 5.31 | 1.13 | 4.46 | 3.96 | 5.6 | 5.02 | 3.4 | 6.37 | 4.1 | 1.64 | 3.57
